{"source": "ChEMBL document CHEMBL2218924", "about": "“A broad activity screen in support of a chemogenomic map for kinase signalling research and drug discovery” (Biochem J, 2013)", "data": [{"biological_target": "MAP kinase-activated protein kinase 3 (Homo sapiens) (UniProt Q16644)", "sequence (Q16644 whole entry, looked up)": "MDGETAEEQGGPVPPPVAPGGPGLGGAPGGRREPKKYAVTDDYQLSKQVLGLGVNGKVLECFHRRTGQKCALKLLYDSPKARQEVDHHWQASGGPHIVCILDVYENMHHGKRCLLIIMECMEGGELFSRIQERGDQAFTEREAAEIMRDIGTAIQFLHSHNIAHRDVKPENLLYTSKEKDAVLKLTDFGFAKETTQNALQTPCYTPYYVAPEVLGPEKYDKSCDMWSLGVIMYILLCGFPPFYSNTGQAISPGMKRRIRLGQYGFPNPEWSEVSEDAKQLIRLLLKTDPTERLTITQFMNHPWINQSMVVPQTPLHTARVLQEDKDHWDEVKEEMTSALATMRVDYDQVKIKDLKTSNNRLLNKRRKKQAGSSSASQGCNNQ", "conditions": "at 1 µM", "units": {"residual activity": "%"}, "values": [{"smiles": "O=C(Nc1cccc(Nc2cc(Nc3cccc(C(F)(F)F)c3)ncn2)c1)C1CC1", "residual activity": 90}, {"smiles": "Cc1nc2cc3nc(-c4cccs4)cnc3cc2n1C", "residual activity": 114}, {"smiles": "CNc1cc2c(Nc3cccc(Br)c3)ncnc2cn1", "residual activity": 117}, {"smiles": "Cn1c2ccccc2c2c3c(c4c5ccccc5n(CCC#N)c4c21)CNC3=O", "residual activity": 131}, {"smiles": "Cn1cc(/C=C2\\C(=O)Nc3ccc(S(N)(=O)=O)cc32)c2ccccc21", "residual activity": 117}, {"smiles": "CC(C)c1nn(-c2c(Cl)cccc2Cl)c2nc(Cc3ccc(OCCO)cc3)[nH]c(=O)c12", "residual activity": 101}, {"smiles": "COc1cc2ncnc(Nc3ccc(O)c(Br)c3)c2cc1OC", "residual activity": 124}, {"smiles": "CC(C)n1cnc2c(NCc3ccccc3)nc(NCCCO)nc21", "residual activity": 91}, {"smiles": "N#C/C(=C1/Nc2ccccc2S1)c1ccnc(NCCc2cccnc2)n1", "residual activity": 99}, {"smiles": "Cc1nc(-c2ccccc2)c(-c2ccncc2)o1", "residual activity": 103}, {"smiles": "O=[N+]([O-])c1ccc(-c2nc(-c3ccc(F)cc3)c(-c3ccncc3)[nH]2)cc1", "residual activity": 105}, {"smiles": "c1ccc(-c2cnc(Nc3ccc(OCCN4CCCC4)cc3)s2)cc1", "residual activity": 118}, {"smiles": "CC#CC(=O)Nc1cc2c(Nc3ccc(F)c(Cl)c3)ncnc2cn1", "residual activity": 104}, {"smiles": "C[C@@H](N)[C@H]1CC[C@H](C(=O)Nc2ccncc2)CC1", "residual activity": 90}, {"smiles": "Nc1ccc2ncnc(NCCc3ccc(Oc4ccccc4)cc3)c2c1", "residual activity": 117}, {"smiles": "Oc1ccc(-c2nc(-c3ccc(F)cc3)c(-c3ccncc3)[nH]2)cc1", "residual activity": 127}, {"smiles": "Cn1nc2c3c(cccc31)C(=O)c1ccccc1-2", "residual activity": 93}, {"smiles": "O=C(Nc1cccc(Nc2nccc(Nc3cccc(C(F)(F)F)c3)n2)c1)C1CC1", "residual activity": 122}, {"smiles": "COc1cc2c(cc1OC)-c1n[nH]c(Nc3cccc(F)c3)c1C2", "residual activity": 99}, {"smiles": "Nc1n[nH]c2nc3ccccc3nc12", "residual activity": 99}, {"smiles": "COc1cc2ncnc(N3CCN(C(=O)Nc4ccc(Oc5ccccc5)cc4)CC3)c2cc1OC", "residual activity": 100}, {"smiles": "CC(C)n1cnc2/c(=N/c3cccc(Cl)c3)nc(NCCO)[nH]c21", "residual activity": 116}, {"smiles": "NC(=O)Nc1sc(-c2ccc(F)cc2)cc1C(N)=O", "residual activity": 98}, {"smiles": "O=C1Nc2ccccc2/C1=C1/Nc2ccccc2/C1=N\\OCCC(O)CO", "note": "(stereo unspecified)", "residual activity": 106}, {"smiles": "NCCNc1ncc(C(N)=O)c(Nc2cccc(C(F)(F)F)c2)n1", "residual activity": 106}, {"smiles": "O=Nc1c(-c2c(O)[nH]c3ccccc23)[nH]c2ccccc12", "residual activity": 117}, {"smiles": "Cn1cnc2cc3c(Nc4cccc(Br)c4)ncnc3cc21", "residual activity": 107}, {"smiles": "Nc1nc(Nc2ccc(S(N)(=O)=O)cc2)nn1C(=S)Nc1c(F)cccc1F", "residual activity": 97}, {"smiles": "COc1cccc(-c2cc(=O)c3ccccc3o2)c1N", "residual activity": 122}, {"smiles": "CC(=O)c1ccc(N2CCOCC2)cc1O", "residual activity": 131}, {"smiles": "Nc1cccc(-c2cc3c(Oc4cccc(O)c4)ncnc3[nH]2)c1", "residual activity": 126}, {"smiles": "COc1ccc(C(=O)Nc2sc3c(c2C(N)=O)CCCC3)cc1OC", "residual activity": 71}, {"smiles": "CN(C)CCCn1cc(C2=C(c3c[nH]c4ccccc34)C(=O)NC2=O)c2ccccc21", "residual activity": 137}, {"smiles": "CCN(CC)CCCCN1c2ccccc2Oc2ccc(Cl)cc21", "residual activity": 115}, {"smiles": "O=C1C(Cl)=C(N2C(=O)CCC2=O)C(=O)c2ccccc21", "residual activity": 101}, {"smiles": "O=C(CCCc1ccc(-c2ccccc2F)cc1)Nc1ccc(O)cc1", "residual activity": 100}]}]}
